Measurements from PubChem BioAssay.
Several values for one entry are separate records, joined by “and”; a condition that tells them apart may be missing. Equal entries are not always repeated. Activity calls are given as the source filed them.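 Rule for the calls, unless noted: active = inhibition at or above 50% relative to wild type and mutant plate controls; inactive = inhibition below 50%.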

Tests used:
[1] = inhibitors of TNFa-induced NFkB p65 translocation, primary screen, imaging, HUVEC, MLSMR starter and 10KST1 sets (AID 438;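 active = inhibition above 20% together with a positive visual image hit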;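 note: compound added about 3h40 before a 20 min TNFalpha stimulation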;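 for inhibition: signal is the nuclear over cytoplasmic p65 intensity ratio per well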); conditions: HUVEC TNFa-induced p65 nuclear translocation; cell count: measured here: nuclei count (cytotoxicity indicator), at 2.08 µM; inhibition: at 2 µM, stronger effect = higher value, 0% TNFa-plus-vehicle, 100% no-TNFa wells
[2] = inhibitors of mutant huntingtin aggregation, primary screen, imaging, exon1htt(103Q)mCFP cells, high-content imaging (AID 483;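 active = visual image review flags a hit and inhibition of aggregation exceeds 20%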;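 note: compound exposure lasted 3 days before fixation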;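 for nuclei count: percent of the per-plate median nuclei count of sample wells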); conditions: exon1htt(103Q)mCFP cell line, aggregate imaging, at 2 µM; inhibition of aggregation: stronger effect = higher value; nuclei count: measured here: cell count, toxicity
[3] = inhibitors of E-selectin induction by TNFa, primary screen, imaging, HUVEC, immunofluorescence, MLSMR starter and 10KST1 sets (AID 487;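 active = visually confirmed hit in the image check and inhibition above 20%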;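 for inhibition: signal is fraction of cell area covered by stained E-selectin grains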;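 for nuclei count: 100% = median nuclei count of all wells on the same plate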); conditions: HUVEC TNFalpha-induced E-selectin immunofluorescence imaging, at 2 µM; inhibition: stronger effect = higher value; nuclei count: measured here: cell number, toxicity
[4] = DUSP6 inhibitors restoring Erk phosphorylation by chemical complementation, primary imaging in DUSP6-transfected HeLa (AID 609;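 active = compounds giving at least 50% inhibition in the cell-based MKP-3 phosphatase rescue imaging test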;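 for inhibition: phospho-Erk level distribution per well compared with pooled transfected vehicle control wells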); conditions: HeLa MKP-3 transfected, phospho-Erk imaging KS statistic, at 10 µM, cells stimulated with TPA for 15 min
[5] = target: Dual specificity protein phosphatase 6 (Homo sapiens) (UniProt Q16828); assay: as above; conditions: HeLa MKP-3 transfected, phospho-Erk imaging KS statistic; at 10 µM; stronger effect = higher value; cells stimulated with TPA for 15 min
[6] = target: Voltage-gated potassium channel subunit beta-2 (Rattus norvegicus) (UniProt P62483); assay: KvBeta enzyme negative modulators, primary screen, biochemical, NADPH fluorescence (AID 622;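 active = fluorescence slope higher than the sample average by over 3 SD, cut at about -0.22 in these data, passing the limit was not always enough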;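 note: slope of raw intensity against log time taken from 70 to 1610 s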); conditions: recombinant KvBeta, 4-cyanobenzaldehyde reduction, at 10 µM, stronger effect = higher value
[7] = target: Voltage-gated potassium channel subunit beta-2 (Rattus norvegicus) (UniProt P62483); assay: KvBeta positive modulators, primary screen, biochemical, NADPH fluorescence (AID 623;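 active = NADPH fluorescence slope more negative than the mean of all samples by about 3 SD, 99.7% confidence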;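 note: fluorescence intensity change per second fitted from 20 to 320 s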); conditions: Recombinant KvBeta, NADPH fluorescence decrease slope, 10 min; at 10 µM; stronger effect = lower value
[8] = target: Alpha-2C adrenergic receptor (Homo sapiens) (UniProt P18825); assay: modulators of alpha2C/GIRK thallium flux, primary screen, cell-based, HEK293 alpha2C/GIRK1/2 (AID 624;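 active = fluorescence slope after compound addition differing from the mean of all screened samples at 99.7% confidence, in either direction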;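 note: slope of fluorescence ratio to pre-addition baseline per second over 15 to 24 s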); conditions: thallium flux BTC fluorescence, at 10 µM, actives lie on both sides
[9] = inhibitors of larval lipid processing in zebrafish, primary screen, whole organism, PED6 fluorescence, gall bladder and intestine (AID 686;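 active = a full or partial loss of lipid-probe fluorescence in the fish gall bladder, intestine or both, judged by eye; inactive = no fluorescence loss, or compound toxic to the fish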;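 note: larvae 5 to 7 days old with five fish per well; signal comes from phospholipase A2 cleavage of quenched PED6 carried via bile; overnight exposure to compound and PED6 before scoring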); conditions: Zebrafish larvae PED6 lipid processing, fluorescence scoring; screened at 20 µM (by protocol)
[10] = inhibitors of Chlamydomonas gravitaxis, primary screen, whole organism, Chlamydomonas reinhardtii, WT vs cilia-less mutant, absorbance, 96-well (AID 463189); conditions: OD600 absorbance, 2 days, at 10 µM, stronger effect = higher value;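 note: 0% = wild type cc124 cells in DMSO and 100% = ciliumless bld1 mutant cells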
[11] = inhibitors of Sendai virus-induced IRF3 signaling, primary screen, TLR/RLR signaling modifier project, cell-based, Sendai virus stimulus, luciferase, 10K MLSCN set (AID 602276;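 active = inhibition at or above 50% at 10 µM; inactive = inhibition below 50%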;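 note: firefly luciferase from ISG56 promoter only with Renilla not read in this screen; 0% = Sendai virus plus DMSO and 100% = medium plus DMSO without virus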); conditions: HEK293 RL24 IRF3 luciferase reporter, at 10 µM, stronger effect = higher value
[12] = inhibitors of poly I:C-induced TLR3 signaling, primary screen, cell-based, poly I:C stimulus, luciferase, 10K MLSCN set (AID 602277;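 active = inhibition of the reporter signal at or above 50%; inactive = inhibition below 50%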); conditions: HEK293-TLR3 RL24 IRF3 luciferase reporter, at 10 µM, stronger effect = higher value
[13] = measured here: cell density z-score
[14] = measured here: nuclear c-Myc green intensity z-score
[15] = measured here: nuclear pErk red intensity z-score, stronger effect = higher value

Chain of Voltage-gated potassium channel subunit beta-2 (Rattus norvegicus) (P62483 whole entry, looked up): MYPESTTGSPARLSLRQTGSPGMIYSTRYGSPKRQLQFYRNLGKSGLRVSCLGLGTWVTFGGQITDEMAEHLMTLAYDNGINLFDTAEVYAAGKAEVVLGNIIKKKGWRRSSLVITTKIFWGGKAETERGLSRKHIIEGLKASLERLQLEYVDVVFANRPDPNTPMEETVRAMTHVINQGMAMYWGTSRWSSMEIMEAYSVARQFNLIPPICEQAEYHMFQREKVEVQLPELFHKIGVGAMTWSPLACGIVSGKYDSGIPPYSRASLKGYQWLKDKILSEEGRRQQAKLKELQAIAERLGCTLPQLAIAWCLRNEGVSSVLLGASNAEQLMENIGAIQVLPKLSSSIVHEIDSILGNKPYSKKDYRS
Chain of Alpha-2C adrenergic receptor (Homo sapiens) (P18825 whole entry, looked up): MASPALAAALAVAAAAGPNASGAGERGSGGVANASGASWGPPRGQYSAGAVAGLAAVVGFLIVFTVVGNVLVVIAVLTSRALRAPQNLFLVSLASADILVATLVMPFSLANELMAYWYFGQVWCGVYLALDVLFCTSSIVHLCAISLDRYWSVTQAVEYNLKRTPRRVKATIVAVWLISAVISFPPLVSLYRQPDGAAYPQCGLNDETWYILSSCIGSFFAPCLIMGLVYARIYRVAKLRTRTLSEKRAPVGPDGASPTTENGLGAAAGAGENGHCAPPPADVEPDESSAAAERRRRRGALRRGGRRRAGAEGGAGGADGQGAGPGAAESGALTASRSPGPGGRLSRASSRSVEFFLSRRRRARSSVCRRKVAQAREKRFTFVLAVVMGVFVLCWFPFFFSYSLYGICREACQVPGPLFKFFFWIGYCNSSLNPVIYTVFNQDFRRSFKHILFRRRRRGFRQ
Chain of Dual specificity protein phosphatase 6 (Homo sapiens) (Q16828 whole entry, looked up): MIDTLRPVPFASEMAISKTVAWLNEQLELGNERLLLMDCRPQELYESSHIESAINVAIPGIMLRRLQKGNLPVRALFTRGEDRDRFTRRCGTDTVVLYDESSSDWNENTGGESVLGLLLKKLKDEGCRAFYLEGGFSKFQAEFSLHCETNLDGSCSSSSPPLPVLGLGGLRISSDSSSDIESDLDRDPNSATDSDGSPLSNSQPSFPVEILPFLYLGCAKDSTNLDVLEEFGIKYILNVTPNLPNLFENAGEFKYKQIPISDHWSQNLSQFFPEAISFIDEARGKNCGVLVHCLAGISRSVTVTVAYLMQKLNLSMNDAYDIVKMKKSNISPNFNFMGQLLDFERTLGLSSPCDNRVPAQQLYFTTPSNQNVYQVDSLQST

Row | SMILES | cell count [1] | inhibition [1] | inhibition of aggregation [2] | nuclei count [2] [%] | inhibition [3] | nuclei count [3] [%] | z-score [4, 13] | z-score [4, 14] | z-score [4, 15] | inhibition [5] | fluorescence slope [6] | NADPH fluorescence slope [7] | slope [8] | outcome [9] | inhibition [10] | inhibition [11] | inhibition [12]
1 | CC(=Nc1ccc(C)c(C)c1)C1=C(O)CCC1=O | 616 | -14.9% (inactive) | 30.6% (inactive) | 87.4 | -30.7% (inactive) | 143 | 0.598 | -0.724 | 0.505 | 4.72% (inactive) | -0.423 (inactive) | -4.1e-05 (inactive) | 0.00609 (inactive) | inactive | 2.51% (inactive) | -16.6% (inactive) | -35.9% (inactive)
2 | CN1C2C=C3C(C#N)=C(N)C(C#N)(C#N)[C@@H](c4ccc(Cl)cc4)[C@@H]3C1CC2 (stereo not given in full) | 492 | -3.5% (inactive) | 11.7% (inactive) | 110 | -63.9% (inactive) | 120 | 1.1 | -0.782 | 0.349 | -2.47% (inactive) | -0.517 (inactive) | -1.7e-05 (inactive) | 0.00502 (inactive) | inactive | 11.6% (inactive) | 13.8% (inactive) | 29.9% (inactive)
3 | CC[N+](C)(C)c1cccc(O)c1 | 610 | -6.9% (inactive) | 10.2% (inactive) | 102 | -108% (inactive) | 130 | -0.368 | -0.0907 | -0.21 | 3.45% (inactive) | -0.492 (inactive) | -5.2e-05 (inactive) | 0.00476 (inactive) | inactive | 6.97% (inactive) and -3.25% (inactive) | 16.5% (inactive) | 38.2% (inactive)
4 | C=C1[C@@H](C)C2[C@H](Cc3ccccc3)NC(=O)[C@]23OC(=O)CC[C@H](O)CCC[C@H](C)C/C=C/[C@H]3[C@@H]1O (stereo not given in full) | 573 | -22.6% (inactive) | 25.7% (inactive) | 42.3 | -47.4% (inactive) | 104 | -1.85 | 0.937 | 1.72 | 5.42% (inactive) | -0.464 (inactive) | -6.3e-05 (inactive) | 0.00486 (inactive) | inactive | -3.13% (inactive) | 7.56% (inactive) | 45.8% (inactive)
5 | CCCCCCCCNC(C)C(O)c1ccc(SC(C)C)cc1 (stereo not given) | 561 | -16% (inactive) | -10.4% (inactive) | 105 | -40.8% (inactive) | 112 | 1.06 | -0.321 | -0.268 | 25.1% (inactive) | -0.477 (inactive) | -6.9e-05 (inactive) | 0.00365 (inactive) | inactive | 151% (active) | 19.5% (inactive) | -3.66% (inactive)
6 | CN(C)CCOc1ccccc1Cc1ccccc1 | 539 | 5.9% (inactive) | -17.6% (inactive) | 92.7 | -66.7% (inactive) | 118 | -0.59 | 1.74 | -0.949 | 10.2% (inactive) | -0.506 (inactive) | 2.6e-05 (inactive) | 0.00455 (inactive) | inactive | 147% (active) | 17.7% (inactive) | 43% (inactive)
7 | OCC(O)CN1CCN(c2ccccc2)CC1 (stereo not given) | 605 | -6.5% (inactive) | -0.5% (inactive) | 108 | -69.1% (inactive) | 122 | 0.00928 | 0.0558 | -0.225 | 25.1% (inactive) | -0.455 (inactive) | -1.7e-06 (inactive) | 0.00502 (inactive) | inactive | 19.7% (inactive) | 17.9% (inactive) | 40.8% (inactive)
8 | NCc1ccc(S(N)(=O)=O)cc1 | 705 | -2.8% (inactive) | 26.6% (inactive) | 107 | -71.2% (inactive) | 118 | 0.933 | -0.356 | -0.92 | 21.2% (inactive) | -0.453 (inactive) | -9.2e-05 (inactive) | 0.00484 (inactive) | inactive | 1.96% (inactive) | 14% (inactive) | 32.7% (inactive)
9 | Cc1c(/C(O)=C2/C(=O)C(=O)N(CCN3CCOCC3)C2c2cccnc2)cnn1-c1ccccc1 (stereo not given) | 509 | 4.8% (inactive) | 1.3% (inactive) | 102 | -26.8% (inactive) | 107 | 0.15 | -0.278 | -0.0426 | 1.6e-07% (inactive) | -0.602 (inactive) | -1.5e-05 (inactive) | 0.00432 (inactive) | inactive | 23.9% (inactive) | -12% (inactive) | -9.27% (inactive)
10 | C=CCn1c(N)c(C(=O)OC(C)(C)C)c2nc3ccccc3nc21 | 370 | -11.7% (inactive) | -9.4% (inactive) | 100 | -104% (inactive) | 124 | 1.71 | -2 | -1.69 | -2.59% (inactive) | -0.257 (inactive) | 0.000211 (inactive) | 0.00615 (inactive) | inactive | 12.3% (inactive) | 12.2% (inactive) | -1.21% (inactive)
